# Results taken from PubChem BioAssay (NCATS).
# Results filed as inconclusive are left out. Entries that show only a call come without a potency. Values without a mark were called inactive. Calls of active or inactive are those of the source. The call rests on the fitted dose curve; in most records, active means well fitted curve in the direction sought with a large enough effect; inconclusive means small, poorly fitted or top-dose-only effect, or another doubt; inactive means no such curve, though single readings can be large; an effect the other way counts as inactive or inconclusive.
# Legend:
# [1] = biological target: Rap guanine nucleotide exchange factor 3 (Homo sapiens) (UniProt O95398); experiment: Confirmatory qHTS for antagonist of cAMP-regulated guanine nucleotide exchange factor 3 (EPAC1) (AID 1645880); further: nearly all actives have a fitted effect of over 55% in size; further: potency means the concentration at half of the fitted maximal effect
# Chain of Rap guanine nucleotide exchange factor 3 (Homo sapiens) (O95398 whole entry, looked up): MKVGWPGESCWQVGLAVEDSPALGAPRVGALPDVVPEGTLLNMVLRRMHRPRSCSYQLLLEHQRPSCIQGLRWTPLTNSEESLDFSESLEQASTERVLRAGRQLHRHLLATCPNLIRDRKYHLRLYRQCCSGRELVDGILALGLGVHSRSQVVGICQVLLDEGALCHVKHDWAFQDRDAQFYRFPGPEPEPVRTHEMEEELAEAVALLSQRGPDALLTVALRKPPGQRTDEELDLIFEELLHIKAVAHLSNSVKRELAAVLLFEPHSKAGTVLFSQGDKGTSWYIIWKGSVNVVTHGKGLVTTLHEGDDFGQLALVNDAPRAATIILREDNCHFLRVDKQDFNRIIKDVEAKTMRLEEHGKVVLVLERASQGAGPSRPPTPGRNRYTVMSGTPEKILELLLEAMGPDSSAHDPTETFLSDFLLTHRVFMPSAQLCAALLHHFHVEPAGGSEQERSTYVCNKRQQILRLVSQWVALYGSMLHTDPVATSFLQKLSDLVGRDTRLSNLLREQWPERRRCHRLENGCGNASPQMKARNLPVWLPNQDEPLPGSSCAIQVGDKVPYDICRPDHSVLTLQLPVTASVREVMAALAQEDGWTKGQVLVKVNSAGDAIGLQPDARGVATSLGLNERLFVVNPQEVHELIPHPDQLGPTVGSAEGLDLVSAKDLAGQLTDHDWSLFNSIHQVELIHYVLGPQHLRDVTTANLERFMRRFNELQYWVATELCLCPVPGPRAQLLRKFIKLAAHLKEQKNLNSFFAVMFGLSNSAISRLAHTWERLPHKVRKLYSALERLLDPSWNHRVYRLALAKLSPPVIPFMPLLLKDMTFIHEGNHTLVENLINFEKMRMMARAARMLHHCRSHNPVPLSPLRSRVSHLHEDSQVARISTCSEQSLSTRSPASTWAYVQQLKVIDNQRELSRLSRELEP
# In short: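 Nucleotide exchange uses 100 nM EPAC1, 250 nM RAP1B-BODIPY-GDP and 50 uM GDP, with compounds in a concentration-titration series. After 5 min at room temperature, fluorescence (480 nm ex/540 nm em) is read every 5 min for 30 min. Data are normalized to control ATA and DMSO.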
# [2] = biological target: Rap guanine nucleotide exchange factor 3 (Homo sapiens) (UniProt O95398); experiment: Confirmatory qHTS for agonist of cAMP-regulated guanine nucleotide exchange factor 3 (EPAC1) (AID 1645881);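 further: EPAC1 catalysed release of BODIPY-GDP from Rap1B seen as fluorescence loss; nearly all actives have a fitted effect of over 75% in size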
# [3] = biological target: Rap guanine nucleotide exchange factor 4 (Homo sapiens) (UniProt Q8WZA2); experiment: Confirmatory qHTS for agonist of cAMP-regulated guanine nucleotide exchange factor 4 (EPAC2) (AID 1645884);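 further: nucleotide exchange releases bodipy-GDP from Rap1 and this lowers its fluorescence; nearly all actives have a fitted effect of over 65% in size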
# Chain of Rap guanine nucleotide exchange factor 4 (Homo sapiens) (Q8WZA2 whole entry, looked up): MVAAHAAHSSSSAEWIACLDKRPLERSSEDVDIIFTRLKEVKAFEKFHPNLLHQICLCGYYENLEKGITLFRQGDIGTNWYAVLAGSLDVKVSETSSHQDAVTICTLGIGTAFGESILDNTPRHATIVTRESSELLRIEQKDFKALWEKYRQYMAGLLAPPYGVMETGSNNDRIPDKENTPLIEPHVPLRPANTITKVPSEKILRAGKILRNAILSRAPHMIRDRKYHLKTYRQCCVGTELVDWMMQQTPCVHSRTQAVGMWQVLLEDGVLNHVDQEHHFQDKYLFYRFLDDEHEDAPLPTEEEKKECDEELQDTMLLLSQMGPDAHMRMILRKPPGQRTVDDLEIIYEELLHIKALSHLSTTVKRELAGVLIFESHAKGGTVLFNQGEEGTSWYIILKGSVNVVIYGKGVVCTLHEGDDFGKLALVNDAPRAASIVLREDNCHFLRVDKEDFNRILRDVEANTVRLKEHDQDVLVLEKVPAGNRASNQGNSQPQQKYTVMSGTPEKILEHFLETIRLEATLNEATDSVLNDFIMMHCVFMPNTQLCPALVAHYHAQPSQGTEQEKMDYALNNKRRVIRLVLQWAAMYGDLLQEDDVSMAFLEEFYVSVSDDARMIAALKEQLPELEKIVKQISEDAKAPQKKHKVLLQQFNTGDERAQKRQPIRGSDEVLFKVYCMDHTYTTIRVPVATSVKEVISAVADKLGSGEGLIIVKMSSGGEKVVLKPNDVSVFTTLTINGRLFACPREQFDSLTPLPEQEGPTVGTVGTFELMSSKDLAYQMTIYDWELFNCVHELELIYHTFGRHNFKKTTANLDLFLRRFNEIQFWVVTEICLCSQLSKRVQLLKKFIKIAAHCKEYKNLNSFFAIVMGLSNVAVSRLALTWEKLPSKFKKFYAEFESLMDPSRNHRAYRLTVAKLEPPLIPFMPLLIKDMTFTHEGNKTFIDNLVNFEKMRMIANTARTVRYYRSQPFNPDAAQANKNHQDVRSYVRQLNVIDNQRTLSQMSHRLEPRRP
# [4] = biological target: Rap guanine nucleotide exchange factor 4 (Homo sapiens) (UniProt Q8WZA2); experiment: Confirmatory qHTS for antagonist of cAMP-regulated guanine nucleotide exchange factor 4 (EPAC2) (AID 1645885); further: nearly all actives have a fitted effect of over 25% in size; further: potency means the concentration at half of the fitted maximal effect
# [5] = biological target: Rap guanine nucleotide exchange factor 3 (Homo sapiens) (UniProt O95398); experiment: Counterscreen qHTS for antagonist of cAMP-regulated guanine nucleotide exchange factor 3 (EPAC1) (AID 1645888);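 further: fluorescence loss as bound BODIPY-GDP is released from Rap1B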
# In short: (§1)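 Rap1B–BODIPY-GDP (250 nM) with 50 uM GDP; compounds pin-transferred to 9.74 nM–152 uM final (activator) or from 7.32 nM upwards (inhibitor). Fluorescence Ex/Em 480/540 nm read at 5 and 30 min, then after adding cAMP or buffer, at room temperature.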
# [6] = biological target: Rap guanine nucleotide exchange factor 3 (Homo sapiens) (UniProt O95398); experiment: Counterscreen qHTS for agonist of cAMP-regulated guanine nucleotide exchange factor 3 (EPAC1) (AID 1645889); further: nearly all actives have a fitted effect of over 40% in size
# In short: as §1
SMILES,Potency [1],Potency [2],Potency [3],Potency [4],Potency [5],Potency [6],activation [3],"activity change, negative = inhibition [5]",activation [6],outcome [4]
Cc1c(CCC(=O)O)c(=O)oc2cc(OCc3ccc(Br)cc3)ccc12,inactive,inactive,inactive,inactive,inactive,inactive,,,,
COc1ccc(C(C)=NNc2ccc([N+](=O)[O-])cc2S(=O)(=O)Nc2ccccc2C(=O)O)c(OC)c1,37.9 µM (active),inactive,inactive,75.7 µM (active),inactive,inactive,,,,
O=c1[nH]c(/C=C/c2cccc([N+](=O)[O-])c2)c([N+](=O)[O-])c(=O)[nH]1,16.9 µM (active),inactive,inactive,inactive,inactive,inactive,,,,
COc1cccc(-c2ccc(C#N)c(OC(=O)c3ccc(Cl)cc3)n2)c1,inactive,inactive,,inactive,,,"0.578% [at 17.1 µM, percent relative to cAMP agonist control]",-4.63% [at 30.8 µM],3.51% [at 30.8 µM],
COc1ccc(CN2C(=O)c3cccnc3C2Nc2cc(Cl)c(OC)cc2OC)cc1 (stereo not drawn),75.7 µM (active),inactive,inactive,inactive,inactive,inactive,,,,
COc1cccc(C(c2nnnn2-c2c(C)cccc2C)N2CCN(C/C=C/c3ccccc3)CC2)c1OC (stereo not drawn),inactive,inactive,inactive,inactive,inactive,inactive,,,,
CCOC(=O)c1ccc(NC(=O)CSc2nc(=O)n3cccc(C)c3n2)cc1,inactive,inactive,inactive,inactive,inactive,inactive,,,,
CCCCN1C(=O)C(O)(c2c[nH]c3ccccc23)c2cc(Br)ccc21 (stereo not drawn),inactive,inactive,inactive,inactive,inactive,inactive,,,,
O=S(=O)(NCc1cn2ccsc2n1)c1cccs1,inactive,inactive,,inactive,,,"0% [at 17.1 µM, percent relative to cAMP agonist control]",-13.2% [at 30.8 µM],3.73% [at 30.8 µM],
CCCCNC(=O)c1ccc2nc(-c3ccco3)c(-c3ccco3)nc2c1,7.94 µM (active),inactive,,inactive,,,"3.07% [at 17.1 µM, percent relative to cAMP agonist control]",-2.83% [at 30.8 µM],11.8% [at 30.8 µM],
N#Cc1c(-c2ccccc2)nc(SCc2cccc(Cl)c2)[nH]c1=O,67.5 µM (active),inactive,inactive,37.9 µM (active),inactive,inactive,,,,
N#Cc1c(-c2ccccc2)nc(SCc2ccc(Cl)cc2)[nH]c1=O,33.8 µM (active),inactive,inactive,33.8 µM (active),inactive,inactive,,,,
O=C(NCc1ccncc1)C1Cc2c(-c3ccccc3Oc3ccccc3)ccnc2O1 (stereo not drawn),inactive,inactive,inactive,inactive,inactive,inactive,,,,
COc1ccc(C2c3c(ncn(CCCO)c3=N)Oc3ccc4ccccc4c32)cc1 (stereo not drawn),inactive,inactive,,inactive,,,"3.99% [at 17.1 µM, percent relative to cAMP agonist control]",0.394% [at 30.8 µM],22.2% [at 30.8 µM],
O=C(O)c1cccc(NC(=O)c2cn(-c3ccccc3)nc2-c2cc3ccccc3o2)c1,50.1 µM (active),inactive,,inactive,,,"0.161% [at 17.1 µM, percent relative to cAMP agonist control]",-4.75% [at 30.8 µM],16.8% [at 30.8 µM],
COc1ccc(OCC(=O)Nc2ccccc2N2CCCCC2)cc1,inactive,inactive,,inactive,,,"-5.15% [at 17.1 µM, percent relative to cAMP agonist control]",-4.31% [at 30.8 µM],2.16% [at 30.8 µM],
Cn1cc([C@]2(O)C(=O)Nc3ccc(F)cc32)c2ccccc21,inactive,inactive,,inactive,,,"-4.66% [at 17.1 µM, percent relative to cAMP agonist control]",-17.1% [at 30.8 µM],12.7% [at 30.8 µM],
CCCCOc1ccccc1Cn1c(=O)sc2ccccc21,inactive,inactive,inactive,,inactive,inactive,,,,inactive [at 12.7 µM]
Nc1ncnc2nc(Sc3ccc(Cl)cc3)[nH]c12,inactive,inactive,inactive,inactive,inactive,inactive,,,,
CC1CCCCC1NC(=O)COC(=O)c1c2c(nc3ccccc13)/C(=C/c1ccco1)CC2 (stereo not drawn),75.7 µM (active),inactive,inactive,inactive,inactive,inactive,,,,
CCCCCCNC(=O)c1cc(-c2ccco2)nc2ccccc12,22.4 µM (active),inactive,,inactive,,,"3.51% [at 17.1 µM, percent relative to cAMP agonist control]",-13.3% [at 30.8 µM],27.4% [at 30.8 µM],
CCOc1ccc(NS(=O)(=O)c2cc3c(cc2C)N(C)CCO3)cc1,inactive,inactive,,inactive,,,"7.18% [at 17.1 µM, percent relative to cAMP agonist control]",-12% [at 30.8 µM],29.5% [at 30.8 µM],

SMILES,Potency [1],Potency [2],Potency [3],Potency [4],Potency [5],Potency [6],activation [3],"activity change, negative = inhibition [5]",activation [6],outcome [4]
O=C(N/N=C/c1c(O)n(-c2ccccc2Cl)c(=O)c2ccccc12)c1cccnc1,3.38 µM (active),inactive,inactive,inactive,inactive,inactive,,,,
CCC(=O)N1CCc2cc(OC)c(OC)cc2C1COc1ccccc1OC (stereo not drawn),inactive,inactive,inactive,inactive,inactive,,,,4.46% [at 30.8 µM],
CCN(CC)CCn1c2c(c(SCC(=O)NCc3ccccc3)nc1=O)CCCC2,inactive,inactive,inactive,inactive,inactive,inactive,,,,
Cc1cccc(CN2[C@@H](CC(C)C)COCCS2(=O)=O)c1,inactive,inactive,inactive,inactive,inactive,inactive,,,,
CCOc1c(OC)cccc1C(=O)NCC1(c2ccccc2)CCCC1,inactive,inactive,inactive,inactive,inactive,inactive,,,,
Cn1cc(C(C[N+](=O)[O-])c2ccccc2)c2ccccc21 (stereo not drawn),inactive,inactive,,inactive,,,"0.148% [at 17.1 µM, percent relative to cAMP agonist control]",-4.06% [at 30.8 µM],13.8% [at 30.8 µM],
CN[C@@H](CO)C(=O)NC[C@H]1O[C@@H](n2cnc3c(N)ncnc32)[C@H](O)[C@@H]1O,inactive,inactive,inactive,inactive,inactive,inactive,,,,
COc1ccccc1CNC(=O)CCCn1nc(C)c2c(C)n(-c3ccc(C)cc3)nc2c1=O,inactive,inactive,inactive,,inactive,inactive,,,,inactive [at 12.7 µM]
Cc1ccc(C(=O)ONc2ccc(N=NC(=O)c3ccccc3O)cc2)cc1,7.57 µM (active),inactive,inactive,inactive,inactive,inactive,,,,
Nc1nc(NCC(=O)O)nc(NCc2ccccc2)c1[N+](=O)[O-],inactive,inactive,inactive,inactive,inactive,inactive,,,,
Cc1cc(NCc2ccco2)n2c(nc3ccccc32)c1C#N,inactive,inactive,inactive,inactive,inactive,inactive,,,,
C#CCOc1ccc(/C=C2/C(=O)N(c3cccc(C(=O)O)c3)N=C2C)cc1OC,inactive,inactive,,inactive,,,"5.95% [at 17.1 µM, percent relative to cAMP agonist control]",6.78% [at 30.8 µM],10.5% [at 30.8 µM],
COc1ccc(N(C)C(=O)CC2(CC(=O)O)CCCCC2)cc1,inactive,inactive,,inactive,,,"8.49% [at 17.1 µM, percent relative to cAMP agonist control]",1.07% [at 30.8 µM],2.37% [at 30.8 µM],
O=C1NN(c2ccccc2)C(=O)/C1=C/c1ccc(Sc2cccc3ccccc23)o1,17.8 µM (active),inactive,,inactive,,,"3.36% [at 17.1 µM, percent relative to cAMP agonist control]",-8.41% [at 30.8 µM],23.8% [at 30.8 µM],
CC(=O)c1cccc(OC(=O)C2=CC=CN3CCS(=O)(=O)N=C23)c1,inactive,inactive,inactive,inactive,inactive,inactive,,,,
Cc1ccc2nc(-c3ccc(Cl)cc3)c(Cc3ccccc3C(F)(F)F)n2c1,inactive,inactive,,inactive,,,"10.6% [at 17.1 µM, percent relative to cAMP agonist control]",0.28% [at 30.8 µM],-0.77% [at 30.8 µM],
CCN1/C(=C/C(C)=C/c2sc3ccccc3[n+]2CC)Sc2ccccc21,50.1 µM (active),inactive,,inactive,,,"8.04% [at 17.1 µM, percent relative to cAMP agonist control]",12.4% [at 30.8 µM],12.5% [at 30.8 µM],
O=C(COc1ccc2ccccc2c1)Nc1cccc(C(=O)Nc2ccccc2C(=O)O)c1,33.8 µM (active),inactive,inactive,47.8 µM (active),inactive,inactive,,,,
Cc1ccc2nc(-c3ccccc3)c(Cc3ccccc3C(F)(F)F)n2c1,inactive,inactive,inactive,inactive,inactive,inactive,,,,
CCCCn1c(N)c(N(CC(C)C)C(=O)C2CCN(S(=O)(=O)c3ccc(C)c(C)c3)CC2)c(=O)[nH]c1=O,inactive,inactive,inactive,inactive,inactive,inactive,,,,
O=C(Cc1ccccc1)NCC(=O)N1CCC1,inactive,inactive,inactive,inactive,inactive,inactive,,,,
